{"source": "PubChem BioAssay (NCATS)", "note": "Inconclusive results are not listed. Values without a mark were called inactive. The source made the active and inactive calls. The call rests on the fitted dose curve; in most records, active means well fitted cell-killing curve with a large enough effect; inconclusive means small, poorly fitted or top-dose-only effect; inactive means flat fitted curve, though single readings scatter. Potency means the concentration at half of the fitted maximal effect."}
{"experiment": "Cell Viability - LYMP2-012 (AID 982);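 further: cellular ATP by luciferase luminescence where a drop means cytotoxicity; cells exposed to compound for one day before reading; nearly all actives have a fitted effect of over 55% in size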;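 on activity change, negative = cytotoxicity: 0% = DMSO only and full loss = 92 µM tetraoctylammonium bromide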", "details": "LYMP2-012 lymphoblastoid cell viability qHTS; series mostly up to 92.2 µM; activity change, negative = cytotoxicity: at the top concentration", "description": "NIH Chemical Genomics Center [NCGC]\nNIH Molecular Libraries Screening Centers Network [MLSCN]\nNational Institutes of Environmental Health Sciences [NIEHS]\nNational Toxicology Program [NTP]\nWe have developed a 1536-well cell-based assay for quantitative high throughput screening (qHTS) against a number of cell lines to determine in vitro cytotoxicity of small molecules. This particular assay uses a human lymphoblastoid cell line (LYMP2-012) purchased from Coriell Institute for Medical Research.\nNCGC Assay Protocol Summary:\nThe CellTiter-Glo luminescent cell viability assay (Promega) is a homogeneous method to measure the number of viable cells in culture. The end point readout of this assay is based on quantitation of intracellular ATP, an indicator of metabolic activity, using the luciferase reaction. Luciferase catalyzes the oxidation of beetle Luciferin to oxyluciferin and light in the presence of ATP. The luminescent signal is proportional to amount of ATP present.\nUsing the CellTiter-Glo luminescent cell viability assay, the amount of cellular ATP was measured in the lymphoblastoid cell line with complete culture medium following compound treatment for 24 hours. The assay was performed in opaque white Kalypsys 1536-well plates. In the screen, tetraoctylammonium bromide was used as positive control. Library compounds were measured for their ability to cause acute toxicity in the cell line, as reflected by a decrease in intracellular ATP levels, in a concentration-dependent manner. […] AC50 values were determined from concentration-response data modeled with the standard Hill equation.\nqHTS protocol for CellTiter Glo lymphoblastoid cellular assay\n[Step] [Parameter] [Value] [Description]\n1. Reagent; 5 uL; 2500 lymphoblastoid cells/well\n2. Time; 5 hr; 37 C incubation\n4. Controls; 23 nL; Tetraoctylammonium bromide 6.4pM to 92 uM\n5. Time; 24 hr; 37 C incubation\n6. Reagent; 5 uL; CellTiter Glo reagent\n7. Time; 30 min; Room Temperature\n8. Detection; Luminescence; Viewlux plate reader\nKeywords: cell viability, cytotoxicity, lymphoblastoid cell line, luminescence, NTPHTS, NTPHTS_NCGC, NIEHS, DSSTox, MLSMR, MLSCN, NIH Roadmap, qHTS, NCGC", "units": {"activity change, negative = cytotoxicity": "%"}}
{"smiles": "Oc1cc2c(cc1O)[C@H]1c3ccc(O)c(O)c3OC[C@@]1(O)C2", "Potency": "25.1 µM (active)"}
{"smiles": "O=[N+]([O-])c1cc(N(CCO)CCO)ccc1NCCO", "activity change, negative = cytotoxicity": -28.3}
{"smiles": "Nc1ccc2c(c1)C(=O)c1ccccc1C2=O", "activity change, negative = cytotoxicity": -26.9}
{"smiles": "C=Cc1cccc(C)c1", "activity change, negative = cytotoxicity": -10.2}
{"smiles": "Cc1ccccc1OCC1CO1", "note": "(stereo not given)", "activity change, negative = cytotoxicity": -12.7}
{"smiles": "CCCCCCCC/C=C\\CCCCCCCC(=O)N(CCO)CCO", "activity change, negative = cytotoxicity": -17.7}
{"smiles": "CC(C)S", "activity change, negative = cytotoxicity": -15.3}
{"smiles": "CCCCCCN", "activity change, negative = cytotoxicity": -8.33}
{"smiles": "C/C(Cl)=C/CCl", "activity change, negative = cytotoxicity": 7.77}
{"smiles": "O=c1[nH]ncc2ccccc12", "activity change, negative = cytotoxicity": -3.17}
{"smiles": "C=C(C#N)C(=O)OCC", "activity change, negative = cytotoxicity": -9.63}
{"smiles": "CC(=O)OC1CC(C)OC(C)O1", "note": "(stereo not given)", "activity change, negative = cytotoxicity": 0.181}
{"smiles": "CC1=C(/C=C/C(C)=C/C=C/C(C)=C/C=O)C(C)(C)CCC1", "Potency": "50.1 µM (active)"}
{"smiles": "CC(=O)c1ccc(Cl)c(Cl)c1Cl", "activity change, negative = cytotoxicity": 3.64}
{"smiles": "N=C1C=CC(=C(c2ccc(N)cc2)c2ccc(N)cc2)C=C1", "Potency": "7.94 µM (active)"}
{"smiles": "Brc1cc(Br)c(Oc2cc(Br)c(Br)cc2Br)cc1Br", "activity change, negative = cytotoxicity": 5.36}
{"smiles": "CCC(Cl)CC(Cl)C(Cl)C(Cl)C(Cl)C(C)Cl", "note": "(stereo not given)", "activity change, negative = cytotoxicity": -0.418}
{"smiles": "c1ccc2c(c1)ccc1ccccc12", "activity change, negative = cytotoxicity": 1.42}
{"smiles": "c1ccc(COCc2ccccc2)cc1", "activity change, negative = cytotoxicity": 4.84}
{"smiles": "OCC(CBr)(CBr)CBr", "activity change, negative = cytotoxicity": -14.6}
{"smiles": "c1ccncc1", "activity change, negative = cytotoxicity": -12}
{"smiles": "c1ccc2ncccc2c1", "activity change, negative = cytotoxicity": -13.4}
{"smiles": "CCCCC(CC)COC(=O)COc1ccc(Cl)cc1Cl", "note": "(stereo not given)", "activity change, negative = cytotoxicity": -0.448}
{"smiles": "O=[N+]([O-])c1ccccc1Nc1ccccc1", "activity change, negative = cytotoxicity": -8.51}
{"smiles": "C[Si](C)(C)Cl", "activity change, negative = cytotoxicity": -10.2}
{"smiles": "CCCCC(CC)COCCCN", "note": "(stereo not given)", "activity change, negative = cytotoxicity": -7.04}
{"smiles": "Brc1ccc(-c2ccccc2)cc1", "activity change, negative = cytotoxicity": -4.14}
{"smiles": "C=CC1CO1", "note": "(stereo not given)", "activity change, negative = cytotoxicity": -7.09}
{"smiles": "Oc1ccc2c(c1)OCO2", "activity change, negative = cytotoxicity": 9.94}
{"smiles": "NC(=O)c1ccc([N+](=O)[O-])cc1", "activity change, negative = cytotoxicity": 7.91}
{"smiles": "c1ccc(CSCc2ccccc2)cc1", "activity change, negative = cytotoxicity": -9.26}
{"smiles": "CC(=O)OC(C(=O)c1ccccc1)c1ccccc1", "note": "(stereo not given)", "activity change, negative = cytotoxicity": -4.34}
{"smiles": "CC(C)COC(=O)COc1cc(Cl)c(Cl)cc1Cl", "activity change, negative = cytotoxicity": -3.87}
{"smiles": "O=CC(=O)c1ccccc1", "activity change, negative = cytotoxicity": -22.7}
{"smiles": "Nc1cc([N+](=O)[O-])ccc1O", "activity change, negative = cytotoxicity": -7.42}
{"smiles": "CCCCCCc1ccc(-c2ccc(C#N)cc2)cc1", "activity change, negative = cytotoxicity": 5.03}
{"smiles": "CN(C)c1ccc(C(=N)c2ccc(N(C)C)cc2)cc1", "Potency": "39.8 µM (active)"}
{"smiles": "CCCC(=O)OC(=O)CCC", "activity change, negative = cytotoxicity": -4.04}
{"smiles": "C=C1CC[C@H](O)C/C1=C/C=C1\\CCC[C@]2(C)[C@@H]([C@H](C)CCCC(C)C)CC[C@@H]12", "Potency": "50.1 µM (active)"}
{"smiles": "c1cc2c3c(c1)ccc1cccc(c13)C2", "activity change, negative = cytotoxicity": -18}
